PubChem BioAssay AID2705 (National Center for Advancing Translational Sciences (NCATS), 2010)
The list shows a part of the results. Records with an inconclusive call do not appear. The source made the active and inactive calls. The call rests on the fitted dose curve; in most records, active means well fitted inhibition curve with a large enough effect; inconclusive means small, poorly fitted or top-dose-only effect; inactive means flat fitted curve, though single readings scatter.

The compounds below were run against Dual specificity tyrosine-phosphorylation-regulated kinase 1A (Homo sapiens) (UniProt Q13627) (assay: Assay for Inhibitors of Dual-Specificity Tyrosine-(Y)-Phosphorylation Regulated Kinase 1A (Kinase-Glo assay)). Details: recombinant DYRK1A, Kinase-Glo ATP depletion luminescence.
Source text: NIH Molecular Libraries Probe Production Centers Network [MLPCN] NIH Chemical Genomics Center [NCGC] MLSCN Grant: 1R03MH084827-01 PI Name: Tom Misteli NCGC Assay Overview: The CMGC group of protein kinases which includes CDK-like kinases (Clk) and Dyks are essential kinases found in all eukaryotes. Clks have been implicated to play a role in the regulation of alternative splicing; while Dyrks, in particular over expression of Dyrk1A, has been linked to diseases as Down syndrome (DS; OMIM 190685) and Alzheimer disease (AD; OMIM 104300). Among the members of the CMGC group, the Clks and the Dyrks are very closely related therefore to determine validity and selectivity of an active compound observed in the CLK4 qHTS screen (AID:1770), a bioluminescent counter-screen against Dyrk1A was developed. In addition, potent and selective compounds against Dyrk1A were identified to further assess the role of this enzyme in DS and AD. Dyrk1A (Invitrogen, cat # PV3785) was assayed using ATP and DYRKtide (AnaSpec, cat# 62698) as substrates. Promega Kinase-Glo (cat# V6712) technology was used to detect the residual ATP following kinetic reaction. The Kinase-Glo Plus contains Ultra-Glo [5] luciferase and D-luciferin which generates a bioluminescence signal from the remaining ATP. No enzyme and harmine (Sigma, cat # 286044-1G), a compound shown to inhibit Dyrks were used as a positive control; while DMSO treatment was used as a negative control.
NCGC Assay Protocol Summary: Two uL/well of substrate solution (8uM Dyrktide, 2uM ATP, 25mM Tris-HCl pH 7.5, 10mM MgCl2 , 0.5mM EGTA, 5mM cystein, 0.01% Triton X-100 final concentration) was dispensed into 1536-well assay plates (Greiner, solid white, medium-binding plates) with Aurora Discovery BioRAPTR Flying Reagent Dispenser (FRD, Beckton-Dickenson). Compound solution (23 nL) was transferred to the assay plate using Kalypsys pin tool equipped with a 1536-pin tool. One uL/well enzyme solution (5nM Dyrk1A, 25mM Tris-HCl pH7.5, 10mM MgCl2, 0.5mM EGTA, 5mM cystein, 0.01% Triton X-100 final concentration) was then added using FRD yielding a total kinase reaction volume of 3uL/well. After 2 hours of room temperature incubation, 3uL Kinase-Glo detection reagent was added for a final assay volume of 6uL/well. The plates were spun for 30 seconds (1000 rpm) and incubated at ambient temperature for 2 minutes followed by a luminescence read using Perkin Elmer ViewLux plate reader at 3 seconds exposure time and 2x binning.

Potency, active:
Cc1nc(CNc2ncnc3ccc(-c4ccc5c(c4)OCO5)cc23)cs1 292 nM
Cc1nc(C)c(-c2ccc3ncnc(NCc4ncc[nH]4)c3c2)s1 5190 nM
CN(Cc1cncn1C)c1ncnc2ccc(-c3ccc4c(c3)OCO4)cc12 2600 nM
c1coc(CCNc2ncnc3ccc(-c4ccc5c(c4)OCO5)cc23)c1 164 nM
